“And” between values parts separate entries of the source, which are not always exact repeats. Equal entries are not always repeated. Records with an inconclusive call do not appear. Unmarked numbers belong to inactive results. The source made the active and inactive calls. Calls follow the shape of the dose curve; as a rule, active = well fitted curve in the direction sought with a large enough effect; inconclusive = small, poorly fitted or top-dose-only effect, or another doubt; inactive = no such curve, though single readings can be large; an effect the other way counts as inactive or inconclusive.

The text below walks through data of PubChem BioAssay (NCATS).

Assay [1] in a line: Viability qHTS for spleen associated tyrosine kinase inhibitor (SYKi) naive MV4-11 cells (AID 1963823). Also: nearly all actives have a fitted effect of over 40% in size. In a few lines:
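Cells: MV4-11, SYK inhibitor naive, 500 per well. Treatment: library compounds, 72 hr, 37 C, 5% CO2. Read-out: CellTiter-Glo luminescence after 10 min RT.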

The nature of assay [2]: Viability qHTS for spleen associated tyrosine kinase inhibitor (SYKi) drug resistant MV4-11 cells (AID 1963824). Also: nearly all actives have a fitted effect of over 35% in size. The essentials: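 CellTiter-Glo luminescence, read 10 min after reagent addition, reports viability after a 72 hr compound exposure. Cells are an MV4-11 line made resistant to SYK inhibition, seeded at 500 per well onto compound-containing plates.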
(In general: Quantitative high-throughput screening tests each substance at several concentrations.)

Assay [3] is described as follows: Cellular viability qHTS for adrenocortical cancer (ACC) cell line SW-13 (AID 1963989). Also: nearly all actives have a fitted effect of over 65% in size.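 As to activity (max response): cells grown in serum-free medium with ITS supplement; % is scaled to controls: 0 for no effect and ±100 for the full control effect.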 The conditions noted are these: SW-13 ACC cells viability, CellTiter-Glo, 48 h; activity (max response): hits give low values. The essentials: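 SW-13 cells in ITS-supplemented serum-free DMEM were plated overnight, then exposed for 48 h at 37C to compound titrations (up to 46 uM final). Viability was read by CellTiter-Glo luminescence; four-parameter logistic fits gave IC50 and efficacy.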
Potency is read from the fitted curve at half-maximal effect.

Turning to `O=C(O)/C=C(\CC(=O)O)C(=O)O`, the Potency result in assay [1] and in assay [2] was “inactive” in each case. The activity (max response) in assay [3] is 7.17%.

As for `CC(C)(C)CC(C)(C)c1ccc(OCCOCC[N+](C)(C)Cc2ccccc2)cc1`, the Potency was 2.37 µM (active) and 1.16 µM (active) in assay [1]; 2.37 µM (active) and 1.46 µM (active) in assay [2]; 5.17 µM (active) in assay [3].

For `CC1=C(CC(=O)O)c2cc(F)ccc2/C1=C\c1ccc(S(C)=O)cc1` (configuration not stated), the Potency result in assay [1] and in assay [2] was “inactive” each time. Besides, the activity (max response) in assay [3] is 1.22%.

As to `CC(C)C[C@H](CO)Nc1nc(S[C@@H](C)c2ccccc2)nc2nc(N)sc12`, the values for the Potency in assay [1], in assay [2] and in assay [3] were 14.6 µM (active), 6.61 µM (active) and 31.6 µM (active), respectively.

Regarding `CC(/C=C/[C@@H]1C[C@]1(C)c1ccc2c(c1)C(C)(C)CCC2(C)C)=C\C(=O)O`, the Potency in assay [1] is 0.0661 µM (active); in assay [2], 0.468 µM (active). In addition, the activity (max response) in assay [3] is -5.24%.

As to `CCN(CCCOc1ccc2c(Nc3cc(CC(=O)Nc4cccc(F)c4)[nH]n3)ncnc2c1)CCOP(=O)(O)O`, the Potency in assay [1] was 23.1 nM (active) and 186 nM (active); in assay [2] it was 58 nM (active) and 372 nM (active). Besides, the activity (max response) in assay [3] is -30.5%.

Turning to `CC(C)n1c(/C=C/[C@H](O)C[C@H](O)CC(=O)O)c(-c2ccc(F)cc2)c2ccccc21`, the Potency in assay [1] is 2.63 µM (active); in assay [2], 1.32 µM (active); in assay [3] it was 17.8 µM (active).

Consider `CCN(CC)C(=O)N1CCN(C)CC1`, for which the Potency entry in assay [1] and in assay [2] was “inactive” in each case. Further, the activity (max response) in assay [3] is -0.284%.

Turning to `Nc1nc(F)nc2c1ncn2[C@@H]1O[C@H](COP(=O)(O)O)[C@@H](O)[C@@H]1O`, the values for the Potency in assay [1] and in assay [2] were 8.33 µM (active) and 14.8 µM (active), respectively. Besides, the activity (max response) in assay [3] is -12.7%.
